# TDP1 cell noCPT: qHTS for Inhibitors of human tyrosyl-DNA phosphodiesterase 1 (TDP1): qHTS in cells in absence of CPT; Potency, µM (titrated, usually from 46.2 µM), inactives show at the top dose activity change, negative = growth inhibition, actives largely listed as inhibitors; AID 686978, 2013; DT40 Tdp1-/- hTDP1 cells, no CPT, ATP luminescence, 48 h; 420,000 tested, 15% active; note: potency is the fitted concentration of half-maximal effect; nearly all actives have a fitted effect of over 55% in size
#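 Chicken DT40 Tdp1-/- cells complemented with human TDP1, screened without camptothecin (DMSO vehicle only), 400 cells/well. Compounds pin-transferred, cells incubated at 37 °C for at least 48 hr. Growth read as ATP-dependent luminescence (CellTiter-Glo, 30 min at RT).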
# Gal4-VP16 FLuc: Gal4-VP16 reporter inhibition counter-screen; Drosophila S2 Gal4-VP16 UAS-luciferase, luminescence, 20 h; Potency, µM (titrated, usually from 53.6 µM), for inactives: at the top dose activity, negative = inhibition, actives largely listed as inhibitors; 310,000 tested, 3.5% active;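 note: Gal4-VP16 expression switched on by copper sulfate through the metallothionein promoter; potency is the fitted concentration of half-maximal effect; nearly all actives have a fitted effect of over 50% in size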
# IL-1B inflam inh: inhibitors of inflammasome signaling (IL-1 beta secretion); THP-1 LPS/ATP IL-1B secretion, AlphaLISA, 16 h; hits give low values; activity change, % at 57.5 µM; 360,000 tested, 4.7% active; AID 743279; in the data active = activity change below about -50%; inconclusive = mostly about -30% to -49%
#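 THP-1 cells pretreated 1 hr with compounds (up to 57.5 uM final), then stimulated with LPS (250 ng/mL final) plus ATP (1.25 mM final); secreted IL-1B measured by AlphaLISA after 16 hr, decreased signal indicating inhibition.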
# RORg inh: ROR gamma (mouse) transcription inhibition; Drosophila S2 Gal4-RORgamma UAS-luciferase reporter, 20 h; AID 2551; Potency, µM (highest dose often 53.6 µM), for inactives: at the top dose activity change, negative = inhibition, hits mostly inhibitors; 310,000 tested, 5.4% active; P51450; note: potency is the fitted concentration of half-maximal effect; nearly all actives have a fitted effect of over 60% in size
# Target sequence (P51450 whole entry, looked up, the tested form may be a part): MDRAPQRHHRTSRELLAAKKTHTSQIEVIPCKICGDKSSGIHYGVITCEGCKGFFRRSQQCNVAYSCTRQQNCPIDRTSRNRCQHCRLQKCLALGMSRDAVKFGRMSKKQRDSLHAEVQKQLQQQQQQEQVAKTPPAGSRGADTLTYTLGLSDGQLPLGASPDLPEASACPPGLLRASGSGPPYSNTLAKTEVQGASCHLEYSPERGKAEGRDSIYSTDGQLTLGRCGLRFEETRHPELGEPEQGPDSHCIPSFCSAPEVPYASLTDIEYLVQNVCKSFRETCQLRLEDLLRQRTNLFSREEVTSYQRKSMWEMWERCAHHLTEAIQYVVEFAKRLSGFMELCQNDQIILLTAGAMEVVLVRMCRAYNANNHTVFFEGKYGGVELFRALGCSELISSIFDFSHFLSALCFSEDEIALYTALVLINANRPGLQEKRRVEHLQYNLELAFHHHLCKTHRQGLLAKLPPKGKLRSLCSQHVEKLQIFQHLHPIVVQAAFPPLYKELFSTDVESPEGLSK
#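 Schneider cells (Drosophila), stable Gal4 DBD–ROR gamma + UAS-luc; 1 hr cmpd preincubation; Cu2+ induction 700 uM final; 20 hr ambient; luminescence.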
# TDP1 cell CPT: growth inhibition of DT40 Tdp1-/-;hTDP1 cells with camptothecin (screen for TDP1 inhibitors) | chicken DT40 Tdp1-/-;hTDP1 cells + 20 nM CPT, ATP luminescence, 48 h | Potency, µM (titrated, usually from 46.2 µM), inactives show top-dose activity change, negative = growth inhibition, actives largely listed as inhibitors | 420,000 tested, 12% active | AID 686979; note: potency is the fitted concentration of half-maximal effect; nearly all actives have a fitted effect of over 55% in size
#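 Chicken DT40 Tdp1-/- cells stably complemented with human TDP1 were seeded at 400 cells/well in medium containing 20 nM camptothecin, exposed to pin-transferred compounds, and grown at 37 °C for at least 48 hr. Viability was read as ATP luminescence.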
# LDHA inh: inhibitors of human lactate dehydrogenase A. P00338. purified LDHA, NADH/diaphorase-resazurin fluorescence; hits give low values. activity change, % (values are at about 110 or 230 µM). 480,000 tested, 0.15% active; in the data active = activity change below about -30%; inconclusive = mostly about -25% to -30%;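 note: plate controls were DMSO wells for no effect and wells without enzyme for full effect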
#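 Resorufin fluorescence (ex540/em590), read at 0 and 20 min after diaphorase/resazurin addition, reports the NADH left after a 5 min room-temperature reaction of 2 nM human LDH5 with 0.06 mM NADH and 0.2 mM pyruvate.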
# * hit, by the source's call; u = inconclusive; x = no result shown; [ ] = remark or other dose. Most compounds without a hit are left out; they make up all but 18% or so of the library. Unless noted, calls come from the whole dose curve; as a rule, active = well fitted curve in the direction sought with a large enough effect; inconclusive = small, poorly fitted or top-dose-only effect, or another doubt; inactive = no such curve, though single readings can be large; an effect the other way counts as inactive or inconclusive. Unless noted, % is set by controls: 0 for no effect and ±100 for the full control effect.
SMILES,TDP1 cell noCPT,Gal4-VP16 FLuc,IL-1B inflam inh,RORg inh,TDP1 cell CPT,LDHA inh
CCOC(=O)c1ccc(NC(=S)NCCc2ccccc2F)cc1,23.1µM*,u,71.9,3.55µM*,u,1.4
CCc1ccc(Nc2nnc(SCC(=O)N(C)CC(=O)Nc3ccccc3CC)s2)cc1,14.6µM*,-37.3%,-19.2,38.8%,18.4µM*,-2.0
COCCn1c(=O)[nH]c2cc(C(=O)N3CCN(c4ccc(OC)cc4)CC3)ccc2c1=O,u,-10.2%,27.1,16.4%,-31.2%,-2.3
CCCOc1ccc(-c2nonc2NC(=O)c2oc3ccc(Cl)cc3c2C)cc1OCCC,7.31µM*,x,x,x,u,-1.3
COc1cc(C(=O)/C(=C/c2ccncc2)c2nc3ccccc3o2)cc(OC)c1OC,x,x,x,x,x,-5.6
NC(=NCc1ccccc1)NCCN1CCN(Cc2ccccc2)CC1,x,x,x,x,x,-2.1
Nc1ccn([C@@H]2O[C@H](CO)[C@@H](O)[C@@H]2O)c(=O)n1,0.164µM*,-12.3%,60.7,-12.9%,0.116µM*,-2.9
c1cc2c3c(cccc3c1)NC1(CCCC1)N2,-27.9%,x,-10.4,x,u,10.1
CCOC(=O)c1cc(-c2ccccc2)n(CC(=O)NCc2ccccc2OC)c1C,16.4µM*,x,x,x,16.4µM*,-4.0
O=C(CSc1nnc(-c2ccncc2)n1-c1ccc(Cl)cc1)c1c[nH]c(C(=O)N2CCCC2)c1,x,x,x,x,x,0.5
NC(=O)c1cccc(-c2coc3c(C(=O)NCc4ccccc4)cccc23)c1,18.4µM*,x,-22.4,x,u,-6.9
COc1cccc(-c2cncnc2NCc2ccccc2OC)c1,u,-8.8%,x,-8.1%,u,x
COCCn1c(C)c(C)c(S(=O)(=O)c2ccccc2)c1NC(=O)c1ccc(OC)cc1,x,x,x,x,x,-2.0
COC(=O)[C@@H](Cc1ccccc1)NC(=O)NCC(c1ccccc1)c1ccccc1,x,x,x,x,x,-1.0
CC(=O)Nc1ccc(S(=O)(=O)n2cnc3cc(C)c(C)cc32)cc1,18.4µM*,11.2µM*,10.1,2.9%,8.2µM*,-1.5
O=C(NC1CCCC1)C(c1ccncc1)N(Cc1ccco1)C(=O)c1ccc(-c2ccccc2)[nH]1 (stereo unspecified),16.4µM*,14.1%[10 µM],-104.9*,u,23.1µM*,-7.9
Cc1cccc(NS(=O)(=O)c2ccc3c(c2)CCN3C(=O)CCC(=O)O)c1,8.7%,1.3%,36.9,0.7%,-8.0%,-4.2
C/C(=N\NC(=O)c1cccc(N/N=C(\C)c2ccco2)c1)c1ccco1,u,-4.3%,4.7,2.3%,-20.2%,-15.2
COc1ccc(N2CC(C)Cn3c2nc2c3c(=O)n(Cc3ccc(C)cc3)c(=O)n2C)c(OC)c1 (stereo unspecified),16.4µM*,-11.1%,u,5.5%,u,-2.3
O=C(C1=C[C@H](c2coc3ccccc3c2=O)C[C@H](OCCCCO)O1)N1CCN(Cc2ccc3c(c2)OCO3)CC1,16.4µM*,1.6%,x,18.5%,20.6µM*,-2.0
COc1ccc(C(CCN(Cc2ccc(OC)c(OC)c2)C(C)=O)c2ccccc2)cc1 (stereo unspecified),20.6µM*,u,u,u,20.6µM*,3.0
COc1ccc(-c2cc3nc(-c4ccccc4)cc(N4CCC(O)CC4)n3n2)cc1,u,-21.5%,-151.5*,4.4%,u,-4.0
COc1ccc(C)cc1NC(=O)c1sc2nc(C)nc(N3CCOCC3)c2c1C,u,0.5%,15.3,-12.5%,5.5%,-3.9
CN1c2ccccc2C(C)(C)C12C=Nc1c(ccc3ccccc13)O2 (stereo unspecified),-6.2%,20µM*,-57.9*,u,0.8%,48.3
Cn1cnc([N+](=O)[O-])c1Sc1nc(N)nc2c1ncn2C1OC(CO)C(O)C1O (stereo unspecified),u,x,-19.0,x,u,-3.6
COCCn1cnnc1SC(C)c1ccc(F)cc1 (stereo unspecified),x,x,x,x,x,2.6

# Screening results deposited in PubChem by National Center for Advancing Translational Sciences (NCATS).
